# PLK1 PBD inh = qHTS for Inhibitors of PLK1-PDB (polo-like kinase 1 - polo-box domain): Primary Screen | Serine/threonine-protein kinase PLK1 (Homo sapiens), P53350 | Plk1 PBD binding of FITC phosphopeptide, fluorescence polarization | Potency, µM, inactives show max response, negative = inhibition, most hits filed as inhibitors | actives 2.8% (n = 360,000) | AID 720504, 2013; further: series mostly up to about 57 µM; nearly all actives have a fitted effect of over 65% in size
# Target sequence (P53350 whole entry, looked up, the tested form may be a part): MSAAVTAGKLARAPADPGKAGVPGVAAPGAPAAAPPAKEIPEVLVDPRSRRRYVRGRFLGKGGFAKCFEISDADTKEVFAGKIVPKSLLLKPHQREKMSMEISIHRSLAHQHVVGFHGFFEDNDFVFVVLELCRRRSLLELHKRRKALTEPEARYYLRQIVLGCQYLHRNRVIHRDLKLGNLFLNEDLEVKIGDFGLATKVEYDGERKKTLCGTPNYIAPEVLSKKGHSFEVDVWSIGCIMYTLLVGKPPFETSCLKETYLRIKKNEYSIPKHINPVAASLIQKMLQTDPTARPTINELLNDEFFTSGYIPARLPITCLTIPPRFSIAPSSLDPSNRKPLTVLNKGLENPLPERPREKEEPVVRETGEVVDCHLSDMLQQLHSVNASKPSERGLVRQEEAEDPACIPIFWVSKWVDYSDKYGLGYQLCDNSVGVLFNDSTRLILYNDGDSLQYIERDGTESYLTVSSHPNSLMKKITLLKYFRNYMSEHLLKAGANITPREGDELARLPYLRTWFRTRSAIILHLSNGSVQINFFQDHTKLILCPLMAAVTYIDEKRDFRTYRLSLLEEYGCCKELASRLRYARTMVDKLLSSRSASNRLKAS
# Gal4-VP16 FLuc = VP16 counterscreen qHTS for inhibitors of ROR gamma transcriptional activity; Drosophila S2 Gal4-VP16 UAS-luciferase, luminescence, 20 h; Potency, µM (highest dose often 53.6 µM), for inactives: top-dose activity, negative = inhibition, usual class: inhibitors; actives 3.5% (n = 310,000); AID 2546, 2010;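 further: Gal4-VP16 expression switched on by copper sulfate through the metallothionein promoter; nearly all actives have a fitted effect of over 50% in size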
# Sfp PPTase inh = qHTS Assay for Inhibitors of Bacillus subtilis Sfp phosphopantetheinyl transferase (PPTase). Biochemical Sfp PPTase activity, qHTS. AID 1490, 2009. Potency, µM, without a hit: largest response in the series, negative = inhibition, most hits filed as inhibitors. actives 3.5% (n = 310,000). 4'-phosphopantetheinyl transferase ffp (Bacillus subtilis), Q9F4F7;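 further: the enzyme is Sfp with the accession as filed and its product quenches rhodamine fluorescence; 0% = enzyme reaction without inhibitor and -100% = no enzyme wells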
#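 Reaction rates are the 30-min fluorescence difference (ex 525, em 598 nm) in wells containing 15 nM Sfp, 5 uM rhodamine-CoA and 12.5 uM BHQ-2-YbbR at pH 7.6 with 10 mM MgCl2.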
# RORgamma inh = qHTS for inhibitors of ROR gamma transcriptional activity; Nuclear receptor ROR-gamma (Mus musculus), P51450; Drosophila S2 Gal4-RORgamma UAS-luciferase reporter, 20 h; Potency, µM (titrated, usually from 53.6 µM), inactives show top-dose activity change, negative = inhibition, actives largely listed as inhibitors; actives 5.4% (n = 310,000); further: nearly all actives have a fitted effect of over 60% in size
#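 Luminescence from a UAS-regulated Photinus luciferase reporter in stably transfected Drosophila Schneider cells is measured; decreased signal marks ROR gamma inhibition. Fusion expression is induced by 700 uM copper sulfate for 20 hr.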
# ALDH1A1 inh = qHTS Assay for Inhibitors of Aldehyde Dehydrogenase 1 (ALDH1A1). Potency, µM (series often up to 75.3 µM), for inactives: at the top dose activity, negative = inhibition, actives largely listed as inhibitors. AID 1030, 2008. actives 7.3% (n = 220,000). Purified ALDH1A1, NADH fluorescence, propionaldehyde substrate. Aldehyde dehydrogenase 1A1 (Homo sapiens), P00352; active means well fitted inhibition curve with a large enough effect, not every such curve was filed as active; inconclusive means small, poorly fitted or top-dose-only effect, or another doubt; inactive means no such curve, though single readings can be large or run the other way;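 further: plate controls were no enzyme wells and a reference inhibitor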
# An asterisk follows results filed as active; ? = inconclusive; . = no result shown; [ ] = dose if it differs, or a comment. In the library only some 12% were active in any assay of this set; here they are far more common. Unless noted, the call rests on the fitted dose curve; in most records, active means well fitted curve in the direction sought with a large enough effect; inconclusive means small, poorly fitted or top-dose-only effect, or another doubt; inactive means no such curve, though single readings can be large; an effect the other way counts as inactive or inconclusive. Unless noted, on the % scale 0 is the no-effect control and ±100 the full control effect; potency means the concentration at half of the fitted maximal effect.
SMILES,PLK1 PBD inh,Gal4-VP16 FLuc,Sfp PPTase inh,RORgamma inh,ALDH1A1 inh
COC(=O)CC1N(S(=O)(=O)c2ccc(C)cc2)c2ccccc2C1(C(=O)OC)C(=O)OC (configuration not stated),-3%,.,.,.,.
CN(c1ccccc1)S(=O)(=O)c1ccc(NC(=O)c2ccc(-c3ccccc3)cc2)cc1,1%,-17%,18%,?,1%
C=CCNc1nc(-c2ccc(OC)cc2OC)cs1,-1%,18µM*,-11%,9%,?
Cc1cc(C)c2c(N)c(S(=O)(=O)c3ccccc3)sc2n1,-29%,?,89µM*,1%,?
Clc1ccc(/C=N/N2CCN(Cc3ccccc3Cl)CC2)cc1,-2%,-7%,-14%,34%,-6%
CCN(CC)C(=O)C(=O)c1cn(CC(=O)N2CCc3ccccc3C2)c2ccccc12,-9%,1%,-10%,40%,0.71µM*
COc1cc2c(cc1OC)C(C)N(C(=O)c1cc3n(n1)C(C(F)(F)F)CC(c1ccco1)N3)CC2 (configuration not stated),-10%,23%,40µM*,?,-5%
Cc1cc([N+](=O)[O-])nn1CC(=O)N/N=C/c1ccccc1O,-7%,7.1µM*,24%,2.2µM*,.
CNC(=S)N(Cc1ccc(OC)cc1)Cc1cc2cccc(C)c2[nH]c1=O,13µM*,-2%,6%,28%,-3%
NC(=S)N/N=C/c1ccc(C(F)(F)F)cc1,1%,5.6µM*,-16%,5µM*,20%
COc1ccc(C2CC(C(F)(F)F)n3nc(C(=O)NCc4c(C)nn(C)c4C)c(Cl)c3N2)cc1 (configuration not stated),-8%,22µM*,-9%,-3%,-6%
CC1(C)CC(=O)C=C(c2ccc(-c3ccccc3)cc2)C1,2%,.,.,.,.
O=C(/C=C/c1ccco1)NC(=S)Nc1cccc(-c2nc3ccccc3s2)c1,-10%,.,.,.,.
N#Cc1c(NC(=O)CSc2nnnn2C2CCCCC2)sc2c1CCCC2,-7%,-7%,9%,-17%,?
O=C(O)C1Cc2[nH]cnc2C(c2ccccc2O)N1 (configuration not stated),-7%,-4%,79µM*,-5%,-4%
O=C1C(NS(=O)(=O)c2ccccc2)=C(N2CCN(c3ccc(F)cc3)CC2)C(=O)c2ccccc21,?,-1%,11%,-8%,.
COc1cc(/C=N/NC(=O)c2ccccc2O)ccc1OCC(=O)Nc1ccccc1,?,?,-43%,?,.
Cc1ccc(NC(=O)CSc2ncn(-c3ccccc3)n2)cc1C,1%,-5%,-2%,?,7%
CN(C)S(=O)(=O)Oc1ccc(C(=O)Nc2cccc(Cl)c2)cc1,-13%,13µM*,19%,?,?
CN1CCN(C(=S)NC(=O)c2ccc(S(=O)(=O)N3CCOCC3)cc2)CC1,?,?,45µM*,10µM*,9.5µM*
Cc1ccc(OCc2nn3c(-c4ccco4)nnc3s2)cc1,-11%,1%,6%,31%,-12%
COc1cc(OC)c2ccc(=O)oc2c1C(CC(=O)N1CCCC(C)C1)c1ccc2c(c1)OCO2 (configuration not stated),-17%,11%,-3%,-3%,.
CC1(OC(=O)c2ccco2)C(=O)C2=COC(C3CC3)=CC2=C(Br)C1=O (configuration not stated),.,1%,-26%,-5%,-10%
COc1ccc(NC(=O)CSc2nnnn2C)c([N+](=O)[O-])c1,-3%,-9%,11%,-4%,28µM*
CCCCCOC(=O)C1=C(C)Nc2nnnn2C1c1ccccc1Cl (configuration not stated),-3%,?,9%,?,2µM*
SMILES,PLK1 PBD inh,Gal4-VP16 FLuc,Sfp PPTase inh,RORgamma inh,ALDH1A1 inh
N#Cc1cnc2nc1NCCCCCCC2,2%,.,.,.,.
CCc1nnc(NC(=O)c2cc(-c3cccnc3)nc3ccccc23)s1,-3%,10%,-3%,-21%,-1%
CC(C)C[C@H](N)c1nnc(SCC(=O)Nc2ccc(Br)cc2)o1,-23%,-10%,-19%,12%,.
CC(C)c1[nH]nc2c1C(c1cccc(OC(=O)N3CCOCC3)c1)C(C#N)=C(N)O2 (configuration not stated),-13%,-9%,0%,14%,22µM*
COCCCN1C(=O)C(CC(=O)NCCN2CCOCC2)CC(C(=O)N(C)C)=C1C (configuration not stated),-4%,.,.,.,.
COc1ccc(C(=O)CC(=O)C(=O)Nc2ccc([N+](=O)[O-])cc2C)cc1,-11%,11µM*,-5%,5.6µM*,.
CCN(CC)S(=O)(=O)c1cccc(NC(=O)c2ccc(-n3nc(C)cc3C)cc2)c1,4%,-13%,12%,?,5%
C=CCN1C(=O)S/C(=C/c2ccsc2)C1=O,-3%,9%,8%,?,13µM*
COc1ccc(Oc2cc(C)nc(Cl)n2)nn1,-7%,-6%,-8%,-21%,8.9µM*
Cc1cc2cc(C(c3nnnn3Cc3ccco3)N3CCc4ccccc4C3)c(=O)[nH]c2cc1C (configuration not stated),-23%,-2%,11µM*,-9%,?
COc1cccc(NC(=O)CSc2nnc(-c3ccoc3C)n2-c2ccccc2)c1,-15%,8%,13%,0%,?
CCCN(CC1CC1)C(=S)NC(=O)c1ccc(S(=O)(=O)N2CCOCC2)cc1,-15%,0.89µM*,-13%,0.35µM*,?
Cc1c(N)cc(S(=O)(=O)O)cc1NC(=O)c1cccc([N+](=O)[O-])c1,-18%,.,.,.,.
CCCC(C)c1nnc(NC(=O)C2CCCO2)s1 (configuration not stated),30µM*,-8%,13µM*,-2%,3.5µM*
Cc1cc2cc(NC(=O)c3ccco3)ccc2[nH]1,-21%,1%,6%,-39%,22µM*
O=C(CCCN1CCN2CCCC2C1)c1ccc(F)cc1 (configuration not stated),.,-1%,-5%,-10%,.
CCN(CC)S(=O)(=O)c1ccc2[nH]cc(C(=O)NCCC3=CCCCC3)c(=O)c2c1,-1%,5µM*,2%,10µM*,?
CC(=O)O[C@@]1(C(C)=O)CCC2C3CC(C)C4=CC(=O)CC[C@@]4(C)C3CC[C@]21C (some centres not stated),.,-2%,-22%,-27%,4%
COc1ccc(Cl)cc1NC(=O)CN(C(=O)c1ccco1)C1CCCCC1,-9%,1%,4%,5%,0.04µM*
CCOC(=O)c1c(NC(=O)COC(=O)c2ccccc2NC)sc(C(=O)N(C)C)c1C,-3%,-19%,-29%,5%,.
O=C(CC1CCCCC1)NCc1ccccc1Cl,2%,25%,4%,-9%,.
C=CCOC(=O)/C=C/NC(=O)/C=C/C=C/CCCCCCCC(C)O (configuration not stated),.,0%[10 µM],-6%,-6%[10 µM],-5%[13.5 µM]
CCC(CC)NC(=O)/C=C/c1ccccc1Cl,30µM*,-2%,6%,-2%,-6%
O=C(Nc1ncnc2c1ncn2[C@@H]1O[C@@H]2COP(=O)(O)O[C@H]2[C@H]1O)c1ccccc1,.,-4%,2%,-10%,.
COc1ccc(OC2(C)CCN(Cc3ccc(-c4ccccc4)o3)C2)cc1 (configuration not stated),2%,.,.,.,.

# Assay outcomes (PubChem BioAssay)
